PubChem BioAssay AID1159580 (chemical genetic matrix, 2015)
Several values for one entry are separate records, joined by “and”; a condition that tells them apart may be missing. Identical values can stand only once. About 2,000 (36%) of roughly 5,500 compounds were called active. About 18% were inconclusive and are not listed. No stated cut-off is given here; in the data, active means normalized growth mostly below about 0.91 (no sharp cut-off); inconclusive means no clear call, values can overlap the other calls; inactive means mostly above about 0.92. The list shows a part of the results.

Test: chemical genetic growth profiling, strain panel (AID 1159580);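 further: tested at 20 µM; growth read once vehicle control cultures reached saturation at 30 °C; 1 = growth at the plate median or of vehicle wells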
Conditions: S. cerevisiae deletion strains, growth OD

Measured: normalized growth

O=C(O)c1cc(=O)c2ccccc2[nH]1
inactive: locus YAL013W, strain DEP1, stronger effect = lower value 0.991 and 1.01 | locus YAL021C, strain ccr4, stronger effect = lower value 0.96 | locus YAL026C, strain drs2, stronger effect = lower value 0.986 | locus YAL030W, strain snc1, stronger effect = lower value 0.987 | locus YAL040C, strain CLN3, stronger effect = lower value 0.998 | locus YBL061C, strain skt5, stronger effect = lower value 0.972 | locus YBR009C, strain hhf1, stronger effect = lower value 0.979 | locus YBR021W, strain FUR4, stronger effect = lower value 1.02 | locus YBR023C, strain chs3, stronger effect = lower value 0.98 | locus YBR171W, strain sec66, stronger effect = lower value 0.975 | locus YBR229C, strain ROT2, stronger effect = lower value 0.96 | locus YBR231C, strain swc5, stronger effect = lower value 0.998 | locus YBR279W, strain paf1, stronger effect = lower value 0.992 | locus YCL011C, strain gbp2, stronger effect = lower value 0.986 | locus YCL016C, strain dcc1, stronger effect = lower value 0.981 | locus YCL029C, strain bik1, stronger effect = lower value 0.989 | locus YCL061C, strain MRC1 (second series), stronger effect = lower value 0.992 | locus YCL061C, strain MRC1, stronger effect = lower value 0.983 | locus YCL069W, strain vba3, stronger effect = lower value 0.993 | locus YCR088W, strain abp1, stronger effect = lower value 0.987 | locus YDL005C, strain med2, stronger effect = lower value 0.975 | locus YDL035C, strain GPR1, stronger effect = lower value 0.998 | locus YDL040C, strain nat1, stronger effect = lower value 0.988 | locus YDL074C, strain BRE1, stronger effect = lower value 0.986 | locus YDL101C, strain DUN1, stronger effect = lower value 0.964 | locus YDL134C, strain PPH21, stronger effect = lower value 0.972 | locus YDL185W, strain tfp1, stronger effect = lower value 0.979 | locus YDL192W, strain arf1, stronger effect = lower value 0.991 | locus YDR001C, strain nth1, stronger effect = lower value 0.991 | locus YDR069C, strain doa4, stronger effect = lower value 0.97 | locus YDR101C, strain arx1, stronger effect = lower value 0.993 | locus YDR137W, strain rgp1, stronger effect = lower value 1.02 | locus YDR150W, strain NUM1, stronger effect = lower value 0.975 and 1.01 | locus YDR159W, strain sac3, stronger effect = lower value 0.962 | locus YDR162C, strain NBP2, stronger effect = lower value 0.99 | locus YDR195W, strain ref2 0.968 | locus YDR297W, strain sur2, stronger effect = lower value 0.985 | locus YDR318W, strain mcm21, stronger effect = lower value 0.99 | locus YDR334W, strain swr1, stronger effect = lower value 0.984 | locus YDR335W, strain msn5, stronger effect = lower value 0.99 | locus YDR363W, strain ESC2, stronger effect = lower value 0.981 | locus YDR388W, stronger effect = lower value 0.997 | locus YDR392W, strain spt3, stronger effect = lower value 0.963 | locus YDR502C, strain sam2, stronger effect = lower value 0.995 | locus YEL003W, strain gim4, stronger effect = lower value 0.988 | locus YEL037C, strain rad23, stronger effect = lower value 0.99 | locus YEL061C, strain CIN8 (second series), stronger effect = lower value 0.993 | locus YEL061C, strain CIN8, stronger effect = lower value 0.992 | locus YER002W, strain NOP16, stronger effect = lower value 0.98 | locus YER015W, strain faa2, stronger effect = lower value 0.984 | locus YER016W, strain bim1, stronger effect = lower value 0.987 | locus YER110C, stronger effect = lower value 0.978 | locus YER111C, strain swi4, stronger effect = lower value 0.983 | locus YER155C, strain BEM2 (second series), stronger effect = lower value 0.981 | locus YER155C, strain BEM2, stronger effect = lower value 0.997 | locus YER167W, strain BCK2, stronger effect = lower value 1 | locus YFR010W, strain ubp6, stronger effect = lower value 0.977 | locus YGL078C, strain dbp3, stronger effect = lower value 0.987 | locus YGL086W, strain mad1, stronger effect = lower value 0.998 | locus YGL167C, strain pmr1, stronger effect = lower value 0.973 | locus YGL173C, strain kem1, stronger effect = lower value 0.986 | locus YGL227W, strain vid30, stronger effect = lower value 0.984 | locus YGL240W, strain doc1, stronger effect = lower value 0.987 | locus YGL248W, strain PDE1, stronger effect = lower value 0.977 | locus YGL253W, strain hxk2, stronger effect = lower value 0.988 | locus YGR078C, strain PAC10, stronger effect = lower value 0.999 and 0.983 | locus YGR135W, strain pre9, stronger effect = lower value 0.988 | locus YGR229C, strain SMI1, stronger effect = lower value 1 | locus YGR252W, strain gcn5, stronger effect = lower value 0.992 | locus YHR013C, strain ard1, stronger effect = lower value 0.958 | locus YHR027C, strain rpn1, stronger effect = lower value 1 | locus YHR030C, strain SLT2, stronger effect = lower value 0.991 and 0.972 | locus YHR079C, strain IRE1 (second series), stronger effect = lower value 0.989 | locus YHR079C, strain IRE1, stronger effect = lower value 0.985 | locus YHR094C, strain hxt1, stronger effect = lower value 0.996 | locus YHR129C, strain ARP1, stronger effect = lower value 0.995 | locus YHR142W, strain chs7, stronger effect = lower value 0.99 | locus YHR200W, strain rpn10, stronger effect = lower value 0.987 | locus YIL066C, strain RNR3, stronger effect = lower value 0.973 | locus YIL073C, strain SPO22, stronger effect = lower value 0.95 | locus YIL125W, strain kgd1, stronger effect = lower value 0.987 | locus YIR030C, strain dcg1, stronger effect = lower value 0.983 | locus YJL092W, strain hpr5, stronger effect = lower value 0.987 | locus YJL095W, strain BCK1 (second series), stronger effect = lower value 0.973 | locus YJL095W, strain BCK1, stronger effect = lower value 1.04 and 0.987 | locus YJL115W, strain asf1, stronger effect = lower value 0.992 | locus YJL129C, strain trk1, stronger effect = lower value 0.973 | locus YJL134W, strain LCB3, stronger effect = lower value 0.982 | locus YJL154C, strain vps35, stronger effect = lower value 0.98 | locus YJL164C, strain tpk1, stronger effect = lower value 1.01 | locus YJL166W, strain qcr8, stronger effect = lower value 0.998 | locus YJL168C, strain set2, stronger effect = lower value 0.996 | locus YJL187C, strain SWE1 (second series), stronger effect = lower value 0.967 | locus YJL187C, strain SWE1, stronger effect = lower value 0.987 | locus YJR043C, strain POL32, stronger effect = lower value 1 | locus YJR066W, strain TOR1, stronger effect = lower value 0.88
